Data: PubChem BioAssay AID463173 (ICCB-Longwood Screening Facility, Harvard Medical School, 2010)
The campaign covered roughly 52,000 compounds. About 4,300 (8.3%) were called active. For the sample, actives were picked, then their nearest neighbours and some compounds at random. Values without a mark were called inactive. Cut-off read from the data, not from the text of the source: active = survival mostly below about 52% (no sharp cut-off); inactive = mostly above about 56%.

Each molecule was assayed on DeltatarO mutant (assay: S. aureus survival, RN4220 and DeltatarO strains – OD600, teichoic acid synthesis inhibitors, primary screen (AID 463173)). Details: S. aureus RN4220 wild type/DeltatarO growth, OD600, 18 h, hits give low values, screened at 18.75 µg/mL (by protocol).

Point of comparison: `CCOC(=O)Cn1c(=O)n(CC2CCCO2)c2nc(-c3ccc(C)cc3)nc(C(N)=O)c21` (configuration not stated), survival 67%. Against it:
- COc1ccc(Cn2ccc3nc(C)c(C(=O)Nc4cccc(SC)c4)cc3c2=O)cc1 — higher, 95%
- COc1ccc(Nc2ncc(C(=O)N3CCN(c4ccc(OC)cc4)CC3)c3ccccc23)cc1 — higher, 74%
- CCOc1ccc(N(CC(=O)Nc2ccc3c(c2)OCO3)S(=O)(=O)c2ccccc2)cc1 — higher, 87%
- O=C(O)CSc1c2c(nc3cc(C(=O)Nc4ccc(F)c(Cl)c4)ccc13)CCC2 — higher, 88%
- Cc1cc(S(=O)(=O)n2ccnc2C(C)C)cc([N+](=O)[O-])c1C — lower, 57%
- COc1ccc(CNC(=O)c2ccc3nc(CCc4ccccc4)oc3c2)cc1OC — higher, 79%
- COc1ccc(CNC(=O)c2ccc3nc(CCc4ccccc4)oc3c2)c(OC)c1 — higher, 135%
- Cc1ccc(-c2onc(C)c2C)cc1S(=O)(=O)NC1CCCCC1 — higher, 77%
- COc1ccc(NC(=O)c2ccco2)cc1NC(=O)c1ccc(OC(C)C)cc1 — higher, 121%
- COc1ccc(NC(=O)c2ccco2)cc1NC(=O)c1cc(Cl)ccc1OC — lower, 49%
- COc1ccc(NC(=O)c2ccco2)cc1NC(=O)C(C)C — higher, 84%
- COc1ccc(NC(=O)c2ccco2)cc1NC(=O)COc1ccc(Cl)cc1C — lower, 57%
- COc1ccc(NC(=O)c2sc3nc(C)c(C(=O)Nc4ccc(C)cc4C)c(-c4sccc4C)c3c2N)cc1 — higher, 91%
- c1ccc(NCc2ccncc2)cc1 — higher, 83%
- C=Cn1cccc1C(=O)O — higher, 83%
- CC(C)CCNC(=O)c1ccc2c(c1)NC(=O)C(CS(=O)(=O)Cc1ccc(F)cc1)N2 (configuration not stated) — higher, 80%
- Cc1ccc(CNC(=O)CCCc2nnc3n(CC(C)C)c(=O)c4sccc4n23)cc1 — higher, 101%
- CCOC(=O)Cn1c(=O)n(CC2CCCO2)c2nc(-c3ccc(CC)cc3)nc(C(N)=O)c21 (configuration not stated) — higher, 72%
- CCOC(=O)Cn1c(=O)n(-c2ccccc2OC)c2nc(-c3ccc(C(C)C)cc3)nc(C(N)=O)c21 — higher, 86%
- CCOC(=O)Cn1c(=O)n(-c2ccccc2OC)c2nc(-c3cccc(F)c3)nc(C(N)=O)c21 — lower, 64%
- CCOC(=O)Cn1c(=O)n(CC2CCCO2)c2nc(-c3cccc(C)c3)nc(C(N)=O)c21 (configuration not stated) — higher, 79%
- CCOC(=O)Cn1c(=O)n(CC2CCCO2)c2nc(-c3ccccc3)nc(C(N)=O)c21 (configuration not stated) — higher, 84%
- COc1cc(OC)c(NC(=O)C2CCCN(c3ncnc4c3nc3n4CCCCC3)C2)cc1Cl (configuration not stated) — higher, 122%
- O=C1c2ccccc2C(=O)N1c1ncn[nH]1 — higher, 94%
- O=C(CSc1nc2c([nH]c3ccccc32)c(=O)n1-c1ccc(F)cc1)Nc1ccc2c(c1)OCO2 — lower, 58%
- COc1ccc(NC(=O)Cn2c(=O)n(CCCC(=O)NCc3ccccc3Cl)c(=O)c3ccccc32)c(OC)c1 — higher, 125%
- O=C(CC1N=C2c3ccccc3N=C(SCc3ccc(Cl)cc3)N2C1=O)NCc1cccs1 (configuration not stated) — higher, 75%
- COc1ccc(CCNC(=O)c2ccc(Cn3c(=O)c4ccccc4n(Cc4cccc(F)c4)c3=O)cc2)cc1OC — higher, 78%
- CNC(=O)C1CCC(Cn2c(=O)c3sccc3n(CC(=O)NCc3ccc(F)cc3)c2=O)CC1 (configuration not stated) — higher, 73%
- CNC(=O)C1CCC(Cn2c(=O)c3sccc3n(CC(=O)Nc3ccc(C)cc3C)c2=O)CC1 (configuration not stated) — higher, 87%
- Cc1ccc(C)c(Cn2c(=O)n(CC3CCC(C(=O)N4CCOCC4)CC3)c(=O)c3sccc32)c1 (configuration not stated) — higher, 80%
- CNC(=O)C1CCC(Cn2c(=O)c3sccc3n(CC(=O)NCc3ccc(C)cc3)c2=O)CC1 (configuration not stated) — higher, 80%
- COc1ccc(CC(=O)NC2CC(=O)N(c3cccc(F)c3)C2)cc1 (configuration not stated) — higher, 94%
- O=C(Nc1nncs1)C1c2ccccc2Oc2ccccc21 — higher, 108%
- CCOC(=O)C1CCCN(S(=O)(=O)c2ccc3c(c2)CCCN3C(C)=O)C1 (configuration not stated) — higher, 80%
- CS(=O)(=O)N1CCSC1c1ccc(Cl)cc1Cl (configuration not stated) — higher, 109%
- COc1ccc2oc(=O)c(-c3nnc(-c4ccccc4)o3)cc2c1 — higher, 69%
- O=C(O)CCC(=O)NCc1ccccn1 — higher, 82%
- COc1cccc(NC(=O)CSc2nc3ccc(NC(=O)c4cccs4)cc3s2)c1 — lower, 65%
- CCN(CC)c1ccc2cc(-c3nc(-c4ccccc4F)no3)c(=O)oc2c1 — higher, 101%
- Cc1csc(-c2cc3ccccc3oc2=O)n1 — higher, 85%
- COc1ccc(/C=C(\C#N)c2nc(-c3cc4ccccc4oc3=O)cs2)cc1OC — lower, 65%
- COc1ccc(/C=C(/C#N)c2nc(-c3cc4ccccc4oc3=O)cs2)cc1 — higher, 78%
- O=c1oc2ccccc2cc1-c1nc(-c2cccc(Cl)c2)cs1 — higher, 102%
- CCN(CC)c1ccc2cc(-c3nnc(-c4cccc(Cl)c4)o3)c(=O)oc2c1 — higher, 69%

`COc1ccc(CNC(=O)c2ccc3nc(CCc4ccccc4)oc3c2)cc1` was tested, and the survival was 0% (active).
For `COc1ccc(NC(=O)c2ccco2)cc1NC(=O)C(C)(C)Oc1ccc(Cl)cc1`, the survival was 40% (active).
With `COc1ccc(NC(=O)c2ccco2)cc1NC(=O)C(C)Oc1ccc(Cl)cc1Cl` (configuration not stated) the survival was 28% (active).
`CCOC(=O)Cn1c(=O)n(-c2ccccc2OC)c2nc(-c3ccccc3)nc(C(N)=O)c21` was tested, and the survival was -1% (active).
For `CCOC(=O)Cn1c(=O)n(CC2CCCO2)c2nc(-c3ccc(OCC)cc3)nc(C(N)=O)c21` (configuration not stated), the survival was -2% (active).
For `CCOC(=O)Cn1c(=O)n(CC2CCCO2)c2nc(-c3ccc(C(C)C)cc3)nc(C(N)=O)c21` (configuration not stated), the survival was 6% (active).
`CNC(=O)C1CCC(Cn2c(=O)c3sccc3n(Cc3cc(C)ccc3C)c2=O)CC1` (configuration not stated) was tested, and the survival was 47% (active).
`CNC(=O)C1CCC(Cn2c(=O)c3sccc3n(CC(=O)NCc3ccccc3)c2=O)CC1` (configuration not stated) was tested, and the survival was 32% (active).
With `CCN(CC)c1ccc2cc(-c3nc(-c4ccc(Cl)cc4Cl)cs3)c(=O)oc2c1` the survival was 37% (active).
With `COc1ccccc1/C=C(\C#N)c1nc(-c2cc3ccccc3oc2=O)cs1` the survival was 56% (active).
In the case of `Cc1cc(C)c(-c2csc(-c3cc4ccccc4oc3=O)n2)cc1C`, the survival is reported as 31% (active).
